Hits are enriched below; roughly 4.8% of the tested compounds scored in any of these assays.
NALP1 inh = inhibitors of NALP1 inflammasome in yeast. inhibition, % at 10 µM. hit rate 0.61% among 280,000. AID 2071. S. cerevisiae NALP1/ASC/caspase-1 growth, X-gal OD620, 72 h; in the data active = inhibition mostly above about 24%, no sharp cut-off; inactive = mostly below about 32%
SKKanGAS inh = SKKanGAS growth inhibition | inhibition, % at 7.5 µM | hit rate 1.3% among 300,000 | S. pyogenes SKKanGAS, kanamycin growth, BacTiter-Glo, 6 h | AID 1662;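 active = mean replicate score, as percent of positive control median, at least 50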;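 also: strain carries kanamycin resistance gene driven by streptokinase promoter and grows in 40 µg/ml kanamycin; loss of luminescence reflects streptokinase promoter inhibition or plain growth inhibition; 0% = median of DMSO wells and 100% = positive control at its reference dose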
PfHsp90 yeast 2 = inhibits growth of yeast expressing Plasmodium falciparum Hsp90. hit rate 0.32% among 310,000. inhibition, % at 9.4 µM. S. cerevisiae expressing PfHsp90, BacTiter-Glo ATP, 48 h; yeast lacking PDR1 and PDR3 efflux regulators;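 active = every replicate shows inhibition above about 80%, whatever the replicate mean, limit read from the data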;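 also: 0% = DMSO neutral controls and 100% = 20 µM radicicol positive controls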
TIM10 inh = growth inhibitors of TIM10 yeast strain. S. cerevisiae TIM10 strain growth, BacTiter-Glo luminescence, 24 h. inhibition, % at 10 µM. hit rate 1.4% among 330,000;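 active = inhibition of 40% or more at the single tested concentration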;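 also: wild-type TIM10 isogenic control strain grown at permissive 25 °C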
tim10-1 inh = inhibits growth of tim10-1 mutant yeast; S. cerevisiae tim10-1 ts strain growth, BacTiter-Glo, 24 h; inhibition, % at 20 µM; hit rate 2.2% among 330,000; AID 463190;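 active = inhibition of at least 40%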;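 also: mutant grown at 25 °C; 0% = DMSO wells with yeast and 100% = wells holding no yeast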
tim23-1 inh = tim23-1 yeast growth inhibition; inhibition, % at 20 µM; hit rate 1.3% among 330,000; S. cerevisiae tim23-1 growth, BacTiter-Glo luminescence, 24 h;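 active = growth inhibition of the mutant yeast at or above 50%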;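 also: temperature-sensitive mutant grown at 25 °C; plate controls were DMSO-treated mutant yeast for no effect and medium wells lacking yeast for full effect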
tim10-1 conf = confirmation of tim10-1 mutant yeast growth inhibitors. shares compounds with tim10-1 inh. S. cerevisiae tim10-1 ts strain growth, BacTiter-Glo, 24 h. inhibition, % at 20 µM. hit rate 56% among 7,400. AID 463213;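 active = inhibition of yeast growth at or above a set limit in either of two repeat tests at 20 µM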;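 also: tim10-1 mutant grown at permissive 25 °C to find synthetic lethal compounds; 0% = DMSO yeast wells and 100% = medium wells without yeast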
The depositor's hits bear a star; x = no result given.

SMILES	NALP1 inh	SKKanGAS inh	PfHsp90 yeast 2	TIM10 inh	tim10-1 inh	tim23-1 inh	tim10-1 conf
Cc1nn(C(=O)c2ccc3c(c2)OCO3)c(N)c1-c1ccccc1	29.2	-4.7	9.8	18.5	40.7*	40.3	10.2
Cc1ccn2cc(-c3cccc(S(=O)(=O)N4CCCC4)c3)nc2c1	-25.8	1.4	-50.4	8.7	50.0*	26.8	-7.4
Cc1ccc(CN2C(=O)/C(=C3\SC(N4CCOCC4)=NC3=O)c3cc(Br)ccc32)cc1	12.6	x	x	x	x	x	x
O=C(c1ccccc1)C1C(c2ccccc2)C1[N+](=O)[O-] (stereo not given)	-20.6	-2.3	-46.6	-2.5	4.2	8.9	x
CCN(CC)CCNC(=O)c1cn(CCOC)c(=O)c2c1c1ccccc1n2C	13.4	-6.2	40.1	-7.5	18.7	11.6	x
CCCn1c(SCC(N)=O)nc2c(c1=O)C1(CCCC1)Cc1ccccc1-2	-7.9	-7.2	-14.8	19.9	21.1	22.7	x
C/C(=N\NC(=S)Nc1c(C)cccc1C)c1cc2ccccc2o1	3.7	-2.8	-7.5	37.4	41.8*	9.7	27.8
NS(=O)(=O)c1ccc(CCNS(=O)(=O)Cc2ccc(Cl)cc2)cc1	-40.9	-2.8	-8.0	-7.5	-0.3	3.7	x
O=C(Nc1ccc(Cl)cc1C(F)(F)F)c1ccccc1	23.9	1.3	2.7	23.6	30.3	19.8	x
Cc1ccn2c(NC3CCCC3)c(-c3cccs3)nc2c1	-16.0	-0.9	-12.5	21.1	46.2*	32.5	30.7*
CCc1ccc(/C=c2\s/c(=C\C(=O)C(C)(C)C)[nH]c2=O)cc1	22.6	102.3*	-51.9	31.8	52.9*	49.6	43.5*
CC(C(=O)NCc1ccc(Cl)cc1)n1cccc1C(=O)c1ccccc1 (stereo not given)	19.0	-9.6	-9.6	6.0	41.0*	35.0	-10.4
CCCN1C(=O)c2ccc(C(=O)Nc3cc(C)ccc3O)cc2C1=O	32.5	1.8	26.3	3.3	43.9*	47.6	25.2
CCOc1ccc(S(=O)(=O)n2nc(C)cc2C)c2ccccc12	-5.3	-0.3	7.5	23.9	28.1	13.3	x
CCOC(=O)N1CCN(C(=O)c2oc(=O)c3ccccc3c2-c2ccc(C)cc2)CC1	-15.5	0.9	9.5	8.0	16.6	23.8	x
BrC(/C=N/Nc1nc(N2CCOCC2)nc(N2CCOCC2)n1)=C/c1ccccc1	-2.6	0.2	15.6	17.4	26.0	36.4	x
CCOc1cc(N2CCOCC2)c(OCC)cc1NC(=O)Cc1cccc2ccccc12	22.1	-0.1	-22.4	35.1	20.6	9.9	x
O=c1[nH]c2cc3ccccc3cc2nc1C(F)(F)F	8.0	10.5	15.3	17.0	42.2*	5.7	-9.2
COc1cccc(CNC(=O)c2ccccc2-c2ccccc2C(=O)O)c1	-4.2	-4.6	-6.1	4.4	9.1	17.4	x
COc1ccc(N(CC(=O)NC2CCCCC2)S(=O)(=O)c2cccnc2)cc1	4.4	-0.8	-24.3	3.7	16.4	13.7	x
O=C(Nc1ccc(Oc2ccc(NC(=O)c3ccco3)c(NC(=O)c3ccco3)c2)cc1)c1ccco1	-6.0	41.5	x	38.9	26.5	41.5	x
Cc1ccc(O)c(C2=Nc3ccccc3N=C(c3cccc([N+](=O)[O-])c3)C2)c1	13.6	5.9	-9.5	13.7	40.2*	3.2	17.7
CC(NC(=S)Nc1ccc(S(=O)(=O)N2CCOCC2)cc1)C1CC2CCC1C2 (stereo not given)	8.9	4.5	6.7	23.6	48.8*	42.1	42.8*
Cc1c(C(=N)C(C#N)C#N)c(=N)oc2c1ccc1ccccc12	24.6	13.7	0.9	35.2	41.3*	20.5	29.1
COc1ccc(-n2c(=S)[nH]c3[nH]ncc3c2=O)cc1	7.3	0.0	-5.2	2.3	-3.9	-4.2	x
SMILES	NALP1 inh	SKKanGAS inh	PfHsp90 yeast 2	TIM10 inh	tim10-1 inh	tim23-1 inh	tim10-1 conf
COc1ccc(/C=N/NC(=O)c2cc(C34CC5CC(CC(C5)C3)C4)[nH]n2)cc1OC	25.3	3.9	1.2	25.6	27.7	37.8	x
Cc1c(C(=O)N2CCC(C)CC2)oc2ccc3c(c12)C(O)CC1(CCCCC1)O3 (stereo not given)	27.5	-10.8	-139.1	15.4	49.1*	44.6	14.1
Cc1ccccc1S(=O)(=O)Cc1ccc(C(=O)NCCN2CCN(Cc3ccccc3)CC2)o1	-6.9	-12.1	8.0	-0.4	3.0	-7.6	x
COc1ccc(-n2nnnc2SCC(=O)Nc2ccccc2F)cc1	-1.7	-8.3	16.9	-4.9	16.3	18.1	x
O=C(CSc1nnc(Cc2cccs2)n1C1CCCCC1)N1CCN(C(=O)c2ccco2)CC1	-9.6	0.8	-8.9	5.7	16.8	11.5	x
O=C(Cc1ncc(C(F)(F)F)cc1Cl)N1CCN(c2cccc(Cl)c2)CC1	34.4	-2.0	-2.7	0.1	42.8*	7.2	9.2
COc1ccc(OCC(=O)Nc2c(C(=O)N3CCN(C)CC3)oc3ccccc23)cc1	29.0	-1.3	23.3	8.7	20.2	20.1	x
COc1ccc(CCNC(=O)CS(=O)(=O)Cc2nc(-c3ccccc3Cl)oc2C)cc1OC	17.6	-12.2	-18.6	7.5	11.3	20.0	x
Oc1c(Cl)cc(Cl)c2c1NCCC2	53.0*	68.6*	-20.6	-0.9	49.7*	-3.9	18.3
CSC1=NC(C)(C)C=C(/C=C/c2c(Cl)cccc2Cl)N1	28.8	9.2	-9.0	35.7	44.1*	36.3	25.2
CC(C)(C)C1CCc2nc(NC(=O)Cc3cn4ccsc4n3)sc2C1 (stereo not given)	10.4	46.6	-9.7	29.9	57.3*	47.3	33.6*
C/C(=N/NC(=O)c1ccc(Br)o1)c1cccc(NC(=O)c2ccc(C)o2)c1	25.2	-0.2	11.3	15.8	44.2*	36.9	17.7
COc1ccccc1-c1nn2c(C(F)(F)F)nnc2s1	7.1	-3.2	x	29.4	45.3*	20.1	33.6*
S=c1[nH]nc(-c2cc(-c3ccccc3)n[nH]2)n1/N=C/C(Br)=C/c1ccccc1	-6.4	18.1	x	14.0	46.9*	49.6	42.7*
FC(F)(F)c1cccc(NC(=S)NCc2ccc(Cl)cc2)c1	1.3	73.0*	9.6	39.4	42.9*	8.2	18.4
COc1cccc(-c2csc(N3CCN(C(=S)Nc4ccccc4Cl)CC3)n2)c1	-7.6	14.9	-30.8	29.1	43.7*	25.0	34.0*
COc1cc(NC(=S)Nc2ccc3c(c2)OCCO3)cc(OC)c1OC	x	-0.7	13.5	28.2	7.2	17.7	x
COc1ccc(C(Nc2ccccn2)c2c(NC(=O)c3ccco3)sc(C)c2C)cc1 (stereo not given)	30.3	8.2	-13.1	38.1	41.1*	47.3	26.0
CCN1/C(=C/c2sc(-c3ccccc3C)c[n+]2C)Sc2ccccc21	7.7	5.6	5.8	x	x	x	x
Cc1ccc(OCC(=O)NNC(=S)NC(=O)C2CCCCC2)c(C)c1	2.5	90.2*	60.0	-22.1	47.1*	32.4	-11.2
CC(C)Cc1csc(NC(=O)C(C)C)c1C(=O)O	19.8	15.2	-18.7	6.8	0.4	14.6	x
Fc1ccc(Nc2ncnc3sc4c(c23)CCC4)cc1	36.4	3.1	16.9	21.4	42.6*	47.1	27.6
O=C1/C(=C/c2ccccc2F)SC(=S)N1CC(=O)N1CCCCC1c1cccnc1 (stereo not given)	10.2	2.5	-28.6	24.1	45.2*	36.3	15.6
